According to the supplement of paper PMC6555819:

Each sequence was assayed on VDR:RXRa (NR concentration 270 nM, RXRa partner concentration 90 nM) (assay: PBM binding z-score (relative to random genomic background probes); higher = stronger binding; sequences stand for … in GC…GCGATTGACAGCGTAGAATGAAGG).
Procedure: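 Protein-binding microarray (Agilent 4x180K custom design, double-stranded 60-nt probes: 5' GC cap, 34-nt variable region, 24-nt constant primer region; full probe sequence given). Purified or IVT nuclear receptor:RXRα heterodimers (3:1 NR:RXRα, mostly 270:90 nM) or homodimers were incubated for 1 h in PBS with 2% milk and no ligand, then detected with Alexa488 antibodies. Fluorescence from o1-orientation probes (~5 replicates averaged) was converted to z-scores against 500 random hg19 background probes. Variable regions are seed direct-repeat (DR0–DR5) sites, all their single-nucleotide variants and half-site ablations.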

Row | Sequence | PBM binding z-score
1 | CCGAATAGGTTACGAGGGGGCATTCAGTGCGAAT | 5.89
2 | CGTCAAAGGTCAAGGTCAGTGAAAGAGACTCGAA | 5.77
3 | CCTAGTGGGCCAAGGTCATTGATCAGTCAAAGCA | 3.33
4 | ATCGAAAGGTCAAAGGTGAGTATACCCACCCGAA | 6.2
5 | TAGCCTAGGTCATTCAGGGGCCAGCATAGAAAGC | 2.97
6 | CGTCAAAGTTCAACTGAGGTAACGTAAAGCACGC | 5.16
7 | CTATGTAGGTTACGGGGGTCATTCAGTTTGAAAG | 7.72
8 | GGAACGAGGGCAAAGTTCATAGCATCTGTCGACG | 5.05
9 | TATTCAGGGTCAAAGGCCAGAGTACGAATGTCGA | 5.12
10 | CGAACTAGGTCGAGGACAGTGAATCTCCGCACGC | 0.0505
11 | CGAACGAGGTCACCAGGACAGTGAAGAGGTTGGA | 5.65
12 | CGAACGAGGTCATGAGTTGATAGCAAATGCCGAT | 5.57
13 | TCTAGTTGGTCACGGAGGGCACACACGACGGGTA | 3.62
14 | CCTAGTTGGTCAAGGTCACATACGCTATAGGTAC | 4.04
15 | TACCCTAGGTCATTCAGGGGCCAGTATAGAAAGC | 3.44
16 | CCTTACGGGTCACTCCAGGTCATAGCATCGGAGT | 5.95
17 | CGAACTAGGTCGCCAGGACAGTGAAGAGGTTGGA | -0.0336
18 | CCTTAGGGGTCAAGGTTATAGCACGGGTGGTACG | 6.11
19 | AGAATGAGGTCAAGATCAGGGAAACAGAATACAT | 4.93
20 | TTACCAAGGTGAAAGGTCGTTGCTGCACGCCTTG | 3.19
